Several values for one entry are separate records, joined by “and”; a condition that tells them apart may be missing. Equal values may be shown once. A structure can be active in one record and inactive in another. Activity calls are given as the source filed them. Rule for the calls: active = hit-call score of the fitted dose curve at least 0.9, where 1 is the maximum; inactive = score below 0.9.

Read-out in one experiment: Intercellular Adhesion Molecule 1 (ICAM1), ICAM1 (gene 3383)
Put plainly: BSK_KF3CT_ICAM1: BioMAP Diversity Plus: KF3CT Assay for Intercellular Adhesion Molecule 1 (ICAM1) Biomarker Activity (AID 2283067). The following applies: primary human keratinocytes with fibroblasts; actives raise or lower the signal. An outline of the steps:
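ELISA readout of ICAM-1; KF3CT human skin co-culture (keratinocytes + foreskin fibroblasts), 24 h post-dose; gain/loss fit vs DMSO baseline.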
For the molecule `O=C(O)CCCOc1ccc(Cl)cc1Cl`, the result was inactive.

Turning to `O=C(O)C(F)(F)C(F)(F)C(F)(F)C(F)(F)C(F)(F)C(F)(F)C(F)(F)F`, the result was inactive.

For the molecule `COc1nn(CSP(=S)(OC)OC)c(=O)s1`, the outcome was inactive.

Take `CC1(c2ccc(Oc3ccccc3)cc2)OC(=O)N(Nc2ccccc2)C1=O` (centres undefined): the result was inactive.

`ClC1C(Cl)C(Cl)C(Cl)C(Cl)C1Cl` (centres undefined): the outcome was inactive.

`N#CN`: the result was inactive.

Take `COC(=O)c1ccccc1S(=O)(=O)NC(=O)N(C)c1nc(C)nc(OC)n1`: the outcome was inactive.

For the molecule `O=C(NC(=O)c1c(F)cccc1F)Nc1ccc(OC(F)(F)C(F)OC(F)(F)F)c(Cl)c1` (centres undefined), the result was inactive.

For `CNC(=O)/C=C(\C)OP(=O)(OC)OC`, the result was inactive.

In general, AC50 refers to the concentration giving half of the maximal activity seen. As for `O=S(=O)(O)C(F)(F)C(F)(F)C(F)(F)C(F)(F)C(F)(F)C(F)(F)C(F)(F)C(F)(F)F`, the AC50 was 29.9 µM (active) and the result was inactive.

With `COc1cc(OC)nc(NC(=O)NS(=O)(=O)c2cc(NC=O)ccc2C(=O)N(C)C)n1`, the outcome was inactive.

On to `O=C(O)COc1ccc(Cl)cc1Cl`, for which the outcome was inactive.

`CC1(C)C(C=C(Cl)Cl)C1C(=O)OC(C#N)c1ccc(F)c(Oc2ccccc2)c1` (centres undefined): the outcome was inactive.

Take `CCN(CC)C(=O)SCc1ccc(Cl)cc1`: the result was inactive.

Consider `Oc1cc(Cl)ccc1Oc1ccc(Cl)cc1Cl`, for which the AC50 was 32.2 µM (active) [middle of 4 runs].

Turning to `C[C@H]1[C@H](c2ccc(Cl)cc2)SC(=O)N1C(=O)NC1CCCCC1`, the outcome was inactive.

For `CC(C)(C)C(O)/C(=C\c1ccc(Cl)cc1Cl)n1cncn1` (centres undefined), the AC50 is 34.4 µM (active).

On to `CCC(C)(NC(=O)c1cc(Cl)c(C)c(Cl)c1)C(=O)CCl` (centres undefined), for which the AC50 is 16.5 µM (active).

Take `COC(=O)c1ccccc1CS(=O)(=O)NC(=O)Nc1nc(OC)cc(OC)n1`: the outcome was inactive.

For the molecule `COC(=O)c1ccccc1S(=O)(=O)NC(=O)Nc1nc(C)nc(OC)n1`, the outcome was inactive.

Regarding `CC(C)OC(=O)Nc1cccc(Cl)c1`, the outcome was inactive.

Regarding `CCOc1nc(NC)nc(NC(=O)NS(=O)(=O)c2ccccc2C(=O)OC)n1`, the result was inactive.

With `O=C(Nc1ccccc1)Nc1cnns1`, the result was inactive.

Take `CNC(=O)Oc1ccccc1OC(C)C`: the outcome was inactive.

On to `O=[N+]([O-])c1c(Cl)c(Cl)c(Cl)c(Cl)c1Cl`, for which the outcome was inactive.

Read-out in another experiment: Interferon-gamma inducible Protein 10 (IP10), CXCL10 (gene 3627)
Put plainly: BSK_KF3CT_IP10: BioMAP Diversity Plus: KF3CT Assay for Interferon-gamma inducible Protein 10 (IP10) Biomarker Activity (AID 2283068). The following applies: primary human keratinocytes with fibroblasts; actives raise or lower the signal. An outline of the steps:
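Signal is secreted/surface IP-10 by ELISA in a human primary skin co-culture of keratinocytes and foreskin fibroblasts, taken 24 h post-dosing; DMSO served as negative control.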
With `O=C(O)CCCOc1ccc(Cl)cc1Cl`, the AC50 was 23.6 µM (active).

With `O=C(O)C(F)(F)C(F)(F)C(F)(F)C(F)(F)C(F)(F)C(F)(F)C(F)(F)F`, the result was inactive.

Take `COc1nn(CSP(=S)(OC)OC)c(=O)s1`: the result was inactive.

Regarding `CC1(c2ccc(Oc3ccccc3)cc2)OC(=O)N(Nc2ccccc2)C1=O` (centres undefined), the outcome was inactive.

For `ClC1C(Cl)C(Cl)C(Cl)C(Cl)C1Cl` (centres undefined), the result was inactive.

As to `N#CN`, the outcome was inactive.

Regarding `COC(=O)c1ccccc1S(=O)(=O)NC(=O)N(C)c1nc(C)nc(OC)n1`, the result was inactive.

With `O=C(NC(=O)c1c(F)cccc1F)Nc1ccc(OC(F)(F)C(F)OC(F)(F)F)c(Cl)c1` (centres undefined), the result was inactive.

On to `CNC(=O)/C=C(\C)OP(=O)(OC)OC`, for which the outcome was inactive.

`O=S(=O)(O)C(F)(F)C(F)(F)C(F)(F)C(F)(F)C(F)(F)C(F)(F)C(F)(F)C(F)(F)F`: the AC50 is 23.1 µM (active) [middle of 5 runs] and the outcome was inactive.

Consider `COc1cc(OC)nc(NC(=O)NS(=O)(=O)c2cc(NC=O)ccc2C(=O)N(C)C)n1`, for which the result was inactive.

For `O=C(O)COc1ccc(Cl)cc1Cl`, the result was inactive.

Consider `CC1(C)C(C=C(Cl)Cl)C1C(=O)OC(C#N)c1ccc(F)c(Oc2ccccc2)c1` (centres undefined), for which the outcome was inactive.

On to `CCN(CC)C(=O)SCc1ccc(Cl)cc1`, for which the result was inactive.

Consider `Oc1cc(Cl)ccc1Oc1ccc(Cl)cc1Cl`, for which the concentration at half-maximal activity (AC50) was 33.7 µM (active) and 29 µM (active); the result was inactive.

Consider `C[C@H]1[C@H](c2ccc(Cl)cc2)SC(=O)N1C(=O)NC1CCCCC1`, for which the outcome was inactive.

For the molecule `CC(C)(C)C(O)/C(=C\c1ccc(Cl)cc1Cl)n1cncn1` (centres undefined), the AC50 is 29.7 µM (active).

`CCC(C)(NC(=O)c1cc(Cl)c(C)c(Cl)c1)C(=O)CCl` (centres undefined): the half-maximal activity concentration (AC50) is 10.8 µM (active).

With `COC(=O)c1ccccc1CS(=O)(=O)NC(=O)Nc1nc(OC)cc(OC)n1`, the result was inactive.

Take `COC(=O)c1ccccc1S(=O)(=O)NC(=O)Nc1nc(C)nc(OC)n1`: the result was inactive.

As to `CC(C)OC(=O)Nc1cccc(Cl)c1`, the result was inactive.

For the molecule `CCOc1nc(NC)nc(NC(=O)NS(=O)(=O)c2ccccc2C(=O)OC)n1`, the concentration at half-maximal activity (AC50) is 20 µM (active).

As for `O=C(Nc1ccccc1)Nc1cnns1`, the result was inactive.

As to `CNC(=O)Oc1ccccc1OC(C)C`, the result was inactive.

For the molecule `O=[N+]([O-])c1c(Cl)c(Cl)c(Cl)c(Cl)c1Cl`, the half-maximal activity concentration (AC50) was 17.6 µM (active).

Read-out in another experiment: not listed separately
Put plainly: BSK_KF3CT_SRB: Viability Assessment in the BioMAP Diversity Plus: KF3CT Assay (AID 2283069).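 Note: total protein by sulforhodamine B staining as a cytotoxicity measure; read 24 h after compound addition; fitted for both signal gain and loss against DMSO baseline.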 The following applies: primary human keratinocytes with fibroblasts. An outline of the steps: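 Human primary keratinocyte plus foreskin fibroblast co-culture exposed to chemicals for 24 h. Total protein measured by 0.1% sulforhodamine B staining after 10% TCA fixation, read at 560 nm; bidirectional fitting versus DMSO baseline.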
`O=C(O)CCCOc1ccc(Cl)cc1Cl`: the result was inactive.

Regarding `O=C(O)C(F)(F)C(F)(F)C(F)(F)C(F)(F)C(F)(F)C(F)(F)C(F)(F)F`, the result was inactive.

`COc1nn(CSP(=S)(OC)OC)c(=O)s1`: the result was inactive.

As for `CC1(c2ccc(Oc3ccccc3)cc2)OC(=O)N(Nc2ccccc2)C1=O` (centres undefined), the result was inactive.

With `ClC1C(Cl)C(Cl)C(Cl)C(Cl)C1Cl` (centres undefined), the result was inactive.

Consider `N#CN`, for which the result was inactive.

On to `COC(=O)c1ccccc1S(=O)(=O)NC(=O)N(C)c1nc(C)nc(OC)n1`, for which the outcome was inactive.

As to `O=C(NC(=O)c1c(F)cccc1F)Nc1ccc(OC(F)(F)C(F)OC(F)(F)F)c(Cl)c1` (centres undefined), the result was inactive.

For the molecule `CNC(=O)/C=C(\C)OP(=O)(OC)OC`, the result was inactive.

On to `O=S(=O)(O)C(F)(F)C(F)(F)C(F)(F)C(F)(F)C(F)(F)C(F)(F)C(F)(F)C(F)(F)F`, for which the AC50 was 39.2 µM (active) and 29.9 µM (active); the outcome was inactive.

Consider `COc1cc(OC)nc(NC(=O)NS(=O)(=O)c2cc(NC=O)ccc2C(=O)N(C)C)n1`, for which the result was inactive.

On to `O=C(O)COc1ccc(Cl)cc1Cl`, for which the result was inactive.

With `CC1(C)C(C=C(Cl)Cl)C1C(=O)OC(C#N)c1ccc(F)c(Oc2ccccc2)c1` (centres undefined), the outcome was inactive.

With `CCN(CC)C(=O)SCc1ccc(Cl)cc1`, the outcome was inactive.

Turning to `Oc1cc(Cl)ccc1Oc1ccc(Cl)cc1Cl`, the concentration at half-maximal activity (AC50) is 30.1 µM (active) and 14.4 µM (active) and 28.2 µM (active).

As to `C[C@H]1[C@H](c2ccc(Cl)cc2)SC(=O)N1C(=O)NC1CCCCC1`, the outcome was inactive.

Take `CC(C)(C)C(O)/C(=C\c1ccc(Cl)cc1Cl)n1cncn1` (centres undefined): the AC50 is 20 µM (active).

Regarding `CCC(C)(NC(=O)c1cc(Cl)c(C)c(Cl)c1)C(=O)CCl` (centres undefined), the AC50 was 31.8 µM (active).

Regarding `COC(=O)c1ccccc1CS(=O)(=O)NC(=O)Nc1nc(OC)cc(OC)n1`, the outcome was inactive.

As for `COC(=O)c1ccccc1S(=O)(=O)NC(=O)Nc1nc(C)nc(OC)n1`, the result was inactive.

In the case of `CC(C)OC(=O)Nc1cccc(Cl)c1`, the outcome was inactive.

Turning to `CCOc1nc(NC)nc(NC(=O)NS(=O)(=O)c2ccccc2C(=O)OC)n1`, the outcome was inactive.

Take `O=C(Nc1ccccc1)Nc1cnns1`: the outcome was inactive.

In the case of `CNC(=O)Oc1ccccc1OC(C)C`, the result was inactive.

In the case of `O=[N+]([O-])c1c(Cl)c(Cl)c(Cl)c(Cl)c1Cl`, the AC50 is 25.3 µM (active).

The values are drawn from PubChem BioAssay (EPA / NIEHS).
